Read-out in experiment [1]: xenobiotic metabolism (CYP1A2), CYP1A2 (gene 1544)
The experiment in a line: CLD_CYP1A2_24hr: CellzDirect (CLD) Gene Expression Assay for xenobiotic metabolism (CYP1A2) at 24 hours (AID 2283683). In a few lines:
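CYP1A2 mRNA induction measured by quantitative nuclease protection (chemiluminescent) in human primary hepatocytes 24 h after multi-concentration chemical dosing with daily fresh solutions. DMSO (0.2%) baseline; positive-direction fitting; morphology-based cytotoxicity noted.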

Read-out in experiment [2]: Broad substrate specificity ATP-binding cassette transporter ABCG2 (Homo sapiens) (UniProt Q9UNQ0)
The experiment in a line: CLD_ABCG2_24hr: CellzDirect (CLD) Gene Expression Assay for ABC Transporter (ABCG2) at 24 hours (AID 2283685). In a few lines: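 ABCG2 mRNA induction, read as gain of chemiluminescent signal over 0.2% DMSO, was measured by quantitative nuclease protection at 24 h. Cultured human liver hepatocytes were given fresh dosing solutions of test chemicals at several concentrations each day.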

Read-out in experiment [3]: Cytochrome P450 2C19 (Homo sapiens) (UniProt P33261)
The experiment can be described thus: CLD_CYP2C19_24hr: CellzDirect (CLD) Gene Expression Assay for xenobiotic metabolism (CYP2C19) at 24 hours (AID 2283687).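 Note: activity means mRNA induction above DMSO vehicle baseline.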 In a few lines:
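CYP2C19 mRNA was quantified by qNPA chemiluminescence after 24 h of daily dosing of cultured human primary hepatocytes from two donors; vehicle was 0.2% DMSO, and increases over DMSO baseline were fitted.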

Read-out in experiment [4]: Cytochrome P450 2C9 (Homo sapiens) (UniProt P11712)
The experiment can be described thus: CLD_CYP2C9_24hr: CellzDirect (CLD) Gene Expression Assay for xenobiotic metabolism (CYP2C9) at 24 hours (AID 2283688).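 For AC50: potency for induction meaning a rise in CYP2C9 mRNA over DMSO vehicle.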 In a few lines: (§1)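 Induction of CYP2C9 mRNA was quantified by quantitative nuclease protection assay (chemiluminescence), gain of signal versus 0.2% DMSO vehicle, 24 h after dosing. Human primary hepatocytes (two donors) received fresh chemical daily at multiple concentrations; morphology-based cytotoxicity flagged yes/no.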

Read-out in experiment [5]: HMG-CoA synthase (HMGCS2), HMGCS2 (gene 3158)
The experiment in a line: CLD_HMGCS2_24hr: CellzDirect (CLD) Gene Expression Assay for HMG-CoA synthase (HMGCS2) at 24 hours (AID 2283691). The essentials:
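qNPA with S1 nuclease digestion and chemiluminescent detection gave HMGCS2 transcript levels, fitted upward against 0.2% DMSO vehicle. Cultured human hepatocytes (two donors) received fresh compound daily and were harvested at 24 h; phase-contrast morphology flagged cytotoxicity.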

Read-out in experiment [6]: Glyceraldehyde-3-phosphate dehydrogenase (Homo sapiens) (UniProt P04406)
The experiment in a line: CLD_GAPDH_24hr: CellzDirect (CLD) Gene Expression Assay for Baseline Control (Glyceraldehyde 3-phosphate dehydrogenase) at 24 hours (AID 2283692). The essentials:
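GAPDH baseline-control readout: qNPA chemiluminescent mRNA signal in human primary hepatocytes harvested 24 h after daily dosing, normalised to 0.2% DMSO with positive fitting direction; cytotoxicity annotated by phase-contrast morphology.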

Read-out in experiment [7]: xenobiotic metabolism (CYP1A2), CYP1A2 (gene 1544)
The experiment in a line: CLD_CYP1A2_48hr: CellzDirect (CLD) Gene Expression Assay for xenobiotic metabolism (CYP1A2) at 48 hours (AID 2283703). The essentials: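 Cytotoxicity was flagged yes/no from morphology, while CYP1A2 transcript induction was detected by qNPA chemiluminescence after a 48-hour exposure. Human primary hepatocyte cultures from separate donors received fresh dosing solutions daily over two days, with 0.2% DMSO as vehicle and baseline.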

Read-out in experiment [8]: Broad substrate specificity ATP-binding cassette transporter ABCG2 (Homo sapiens) (UniProt Q9UNQ0)
The experiment can be described thus: CLD_ABCG2_48hr: CellzDirect (CLD) Gene Expression Assay for ABC Transporter (ABCG2) at 48 hours (AID 2283704). In a few lines: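 ABCG2 transcript measured at 48 h by quantitative nuclease protection (chemiluminescent) and fitted for increase relative to 0.2% DMSO. Hepatocyte cultures from separate donors got fresh compound daily over two days; morphology annotated cytotoxicity.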

Read-out in experiment [9]: Cytochrome P450 2B6 (Homo sapiens) (UniProt P20813)
The experiment in a line: CLD_CYP2B6_24hr: CellzDirect (CLD) Gene Expression Assay for xenobiotic metabolism (CYP2B6) at 24 hours (AID 2283686). The essentials:
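qNPA chemiluminescent measurement of mRNA at 24 hours in human primary hepatocyte cultures from two donor preparations, with daily fresh dosing and 0.2% DMSO vehicle as baseline. Morphology-based cytotoxicity flagged yes/no.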

Read-out in experiment [10]: xenobiotic metabolism (CYP2C9), CYP2C9 (gene 1559)
The experiment in a line: CLD_CYP2C9_24hr: CellzDirect (CLD) Gene Expression Assay for xenobiotic metabolism (CYP1A2) at 24 hours (AID 2283688).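 For AC50: potency for induction meaning a rise in CYP2C9 mRNA over DMSO vehicle.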 In a few lines: as §1

Read-out in experiment [11]: Cytochrome P450 3A4 (Homo sapiens) (UniProt P08684)
The experiment in a line: CLD_CYP3A4_24hr: CellzDirect (CLD) Gene Expression Assay for xenobiotic metabolism (CYP3A4) at 24 hours (AID 2283689). The essentials:
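CYP3A4 mRNA induction read by quantitative nuclease protection (chemiluminescence) 24 hr after dosing. Cultured human hepatocytes (two donor preparations) treated daily, vehicle 0.2% DMSO; phase-contrast morphology annotates cytotoxicity.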

Read-out in experiment [12]: alkyl and aryl transferase (GSTA2), GSTA2 (gene 2939)
The experiment in a line: CLD_GSTA2_24hr: CellzDirect (CLD) Gene Expression Assay for alkyl and aryl transferase (GSTA2) at 24 hours (AID 2283693). In a few lines:
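GSTA2 transcript levels were quantified by quantitative nuclease protection assay in primary human hepatocytes 24 h after daily dosing with fresh solutions at multiple concentrations; 0.2% DMSO vehicle as baseline, cytotoxicity flagged morphologically.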

Read-out in experiment [13]: ABC Transporter (ABCB1), ABCB1 (gene 5243)
The experiment can be described thus: CLD_ABCB1_48hr: CellzDirect (CLD) Gene Expression Assay for ABC Transporter (ABCB1) at 48 hours (AID 2283695). The essentials:
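ABCB1 mRNA was measured by quantitative nuclease protection assay (chemiluminescence) 48 h after dosing. Human hepatocyte cultures from two separate donors received fresh dosing solutions daily for two days, with 0.2% DMSO as vehicle. Positive-direction fit against DMSO.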

Read-out in experiment [14]: glucuronosyltransferase (UGT1A1), UGT1A1 (gene 54658)
The experiment can be described thus: CLD_UGT1A1_24hr: CellzDirect (CLD) Gene Expression Assay for glucuronosyltransferase (UGT1A1) at 24 hours (AID 2283696). The essentials:
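UGT1A1 transcript induction was measured by quantitative nuclease protection assay (chemiluminescence) in human hepatocyte cultures 24 h after daily fresh dosing, with 0.2% DMSO as vehicle and baseline.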

Read-out in experiment [15]: xenobiotic metabolism (CYP1A1), CYP1A1 (gene 1543)
The experiment in a line: CLD_CYP1A1_48hr: CellzDirect (CLD) Gene Expression Assay for xenobiotic metabolism (CYP1A1) at 48 hours (AID 2283705). In a few lines: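 CYP1A1 transcript measured by quantitative nuclease protection (chemiluminescent) 48 h after two daily treatments of human hepatocyte cultures, versus 0.2% DMSO. Morphology-based cytotoxicity flags accompany data; two donor preparations used.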

Read-out in experiment [16]: ABC Transporter (ABCB1), ABCB1 (gene 5243)
The experiment in a line: CLD_ABCB1_24hr: CellzDirect (CLD) Gene Expression Assay for ABC Transporter (ABCB1) at 24 hours (AID 2283684). In a few lines: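 ABCB1 mRNA induction versus 0.2% DMSO vehicle was read by qNPA chemiluminescence at 24 h. Cultured human hepatocytes from two donor preparations received daily fresh dosing, and phase-contrast cytotoxicity calls were annotated alongside the data.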

Read-out in experiment [17]: Cytochrome P450 2B6 (Homo sapiens) (UniProt P20813)
The experiment in a line: CLD_CYP2B6_48hr: CellzDirect (CLD) Gene Expression Assay for xenobiotic metabolism (CYP2B6) at 48 hours (AID 2283699).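 Note: actives raise transcript level above DMSO so potency reflects induction.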 The essentials:
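CYP2B6 transcript induction, read by quantitative nuclease protection (S1 digestion, chemiluminescent detection) 48 h after dosing, is fitted upward against 0.2% DMSO. Cultured human liver primary cells, two donor preparations, received fresh chemical daily over multiple concentrations.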

Read-out in experiment [18]: Cytochrome P450 3A4 (Homo sapiens) (UniProt P08684)
The experiment in a line: CLD_CYP3A4_48hr: CellzDirect (CLD) Gene Expression Assay for xenobiotic metabolism (CYP3A4) at 48 hours (AID 2283698). The essentials:
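CYP3A4 induction read by qNPA chemiluminescence after 48 h, with fresh dosing solutions on consecutive days, in cultured human hepatocytes (two donors). Vehicle 0.2% DMSO as baseline; microscopy-based cytotoxicity annotated yes/no alongside data.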

Records with an inconclusive call do not appear. Calls of active or inactive are those of the source. Rule for the calls: active = hit-call score of the fitted dose curve at least 0.9, where 1 is the maximum; inconclusive = response in the unintended direction; inactive = score below 0.9.

Sequence of Cytochrome P450 2C19 (Homo sapiens) (P33261 whole entry, looked up): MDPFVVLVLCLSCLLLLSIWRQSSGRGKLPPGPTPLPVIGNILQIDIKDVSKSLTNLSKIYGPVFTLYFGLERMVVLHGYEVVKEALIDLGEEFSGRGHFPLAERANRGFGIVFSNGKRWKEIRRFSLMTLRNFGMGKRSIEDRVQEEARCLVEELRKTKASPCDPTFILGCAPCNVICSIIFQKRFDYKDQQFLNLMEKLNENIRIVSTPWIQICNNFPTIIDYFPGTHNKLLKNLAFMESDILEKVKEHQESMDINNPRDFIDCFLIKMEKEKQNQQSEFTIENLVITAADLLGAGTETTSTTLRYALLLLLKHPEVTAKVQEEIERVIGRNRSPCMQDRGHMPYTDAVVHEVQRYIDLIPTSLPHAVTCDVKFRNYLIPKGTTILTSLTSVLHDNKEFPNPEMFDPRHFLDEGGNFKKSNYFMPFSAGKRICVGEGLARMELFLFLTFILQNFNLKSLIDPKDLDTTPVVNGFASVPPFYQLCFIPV
Sequence of Cytochrome P450 3A4 (Homo sapiens) (P08684 whole entry, looked up): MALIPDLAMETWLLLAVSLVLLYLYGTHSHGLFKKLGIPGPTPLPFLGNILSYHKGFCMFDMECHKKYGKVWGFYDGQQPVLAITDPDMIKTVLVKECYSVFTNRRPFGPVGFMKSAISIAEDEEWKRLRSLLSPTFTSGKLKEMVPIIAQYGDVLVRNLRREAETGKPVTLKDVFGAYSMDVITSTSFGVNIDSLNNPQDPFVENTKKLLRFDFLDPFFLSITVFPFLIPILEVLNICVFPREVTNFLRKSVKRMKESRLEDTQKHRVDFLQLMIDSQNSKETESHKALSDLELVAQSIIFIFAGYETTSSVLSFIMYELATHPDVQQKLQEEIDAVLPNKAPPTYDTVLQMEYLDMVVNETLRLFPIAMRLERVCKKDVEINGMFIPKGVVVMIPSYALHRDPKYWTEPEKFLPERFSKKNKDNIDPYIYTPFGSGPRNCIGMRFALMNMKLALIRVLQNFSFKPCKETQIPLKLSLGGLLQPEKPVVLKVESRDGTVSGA
Sequence of Glyceraldehyde-3-phosphate dehydrogenase (Homo sapiens) (P04406 whole entry, looked up): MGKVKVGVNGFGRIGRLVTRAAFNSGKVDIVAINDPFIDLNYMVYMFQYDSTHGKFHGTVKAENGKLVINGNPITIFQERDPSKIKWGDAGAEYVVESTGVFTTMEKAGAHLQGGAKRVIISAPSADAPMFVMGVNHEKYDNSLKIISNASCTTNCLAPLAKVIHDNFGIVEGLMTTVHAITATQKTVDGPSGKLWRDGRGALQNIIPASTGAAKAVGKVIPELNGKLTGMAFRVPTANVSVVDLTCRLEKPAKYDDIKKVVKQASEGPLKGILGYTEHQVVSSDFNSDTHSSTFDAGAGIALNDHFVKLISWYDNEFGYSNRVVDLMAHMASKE
Sequence of Broad substrate specificity ATP-binding cassette transporter ABCG2 (Homo sapiens) (Q9UNQ0 whole entry, looked up): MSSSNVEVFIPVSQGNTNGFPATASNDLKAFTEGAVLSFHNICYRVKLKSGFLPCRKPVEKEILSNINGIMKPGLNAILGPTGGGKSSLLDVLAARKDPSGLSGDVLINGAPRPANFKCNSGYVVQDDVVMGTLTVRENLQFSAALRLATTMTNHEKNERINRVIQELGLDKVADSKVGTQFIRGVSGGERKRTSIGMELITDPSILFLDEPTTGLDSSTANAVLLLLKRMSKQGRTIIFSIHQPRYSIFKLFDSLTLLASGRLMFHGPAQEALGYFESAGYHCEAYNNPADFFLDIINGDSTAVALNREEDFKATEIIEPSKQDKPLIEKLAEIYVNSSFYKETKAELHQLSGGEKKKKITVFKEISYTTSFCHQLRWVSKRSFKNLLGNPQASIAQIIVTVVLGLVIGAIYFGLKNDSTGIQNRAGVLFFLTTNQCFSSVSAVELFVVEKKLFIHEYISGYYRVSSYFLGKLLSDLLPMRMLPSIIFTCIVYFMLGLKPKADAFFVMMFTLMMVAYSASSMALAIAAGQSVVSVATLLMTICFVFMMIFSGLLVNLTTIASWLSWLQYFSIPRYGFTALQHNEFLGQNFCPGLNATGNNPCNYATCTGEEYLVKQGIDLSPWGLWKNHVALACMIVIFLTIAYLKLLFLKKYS

For the compound `CCNC(=O)NC(=O)C(C#N)=NOC`, the compound was classed as inactive in [1], in experiment [2], in experiment [3], in experiment [4], in [5] and in experiment [6]. For the same compound, the result in experiment [7] and in [8] was inactive.

The term AC50 denotes the concentration at which the activity in the assay is half-maximal. For the compound `CS(=O)(=O)c1ccc(C(=O)C2C(=O)CCCC2=O)c([N+](=O)[O-])c1`, the compound was classed as inactive in [1], in experiment [9], in experiment [3], in [11], in [5] and in [6]. The call in experiment [12], in [13], in experiment [7] and in experiment [8] was inactive. Further, in experiment [10], the AC50 is 0.000305 µM (active).

In the case of `CC(C)N1C(=O)c2ccccc2NS1(=O)=O`, the outcome in experiment [1], in experiment [3], in experiment [11], in [5], in experiment [6] and in [12] was inactive. The call in experiment [13], in [14], in experiment [7] and in [15] was inactive.

`CCCCOCN(C(=O)CCl)c1c(CC)cccc1CC`: the outcome in [1], in experiment [16], in experiment [3], in experiment [11], in [12] and in experiment [13] was inactive. For the same compound, the call in experiment [14] was inactive. In addition, the AC50 in experiment [9] is 1.11 µM (active); in experiment [7] it was 9.38 µM (active).

For `CCCN(CC)CC1COC2(CCC(C(C)(C)C)CC2)O1` (stereo not given), the concentration at half-maximal activity (AC50) in experiment [1] was 0.583 µM (active); in [11], 4.82 µM (active); in experiment [5], 0.0742 µM (active); in experiment [7], 0.199 µM (active); in experiment [15], 3.97 µM (active). The compound was classed as inactive in experiment [16], in experiment [2], in [3], in [6], in [12] and in experiment [13]. The compound was classed as inactive in experiment [14], in experiment [17] and in experiment [8].

Take `CC(C)Nc1nc(Cl)nc(NC(C)C)n1`: the AC50 is 7.72 µM (active) in [1]; 3.26 µM (active) in experiment [9]; 6.2 µM (active) in [11]; 4.11 µM (active) in experiment [14]; 3.54 µM (active) in experiment [18]; 2.76 µM (active) in [7]. For the same compound, the compound was called inactive in experiment [16], in experiment [4], in experiment [6], in experiment [13] and in [15].

With `N#CN=C1SCCN1Cc1ccc(Cl)nc1`, the call in experiment [1], in experiment [16], in experiment [3], in [5], in experiment [6] and in experiment [12] was inactive. The compound was classed as inactive in experiment [13], in [14], in [7] and in experiment [8]. The AC50 in [9] was 11.6 µM (active); in experiment [11] it was 10.9 µM (active).
